The assay has as its target Genome polyprotein (Dengue virus type 2 (strain 16681-PDK53)) (UniProt P29991). In words: Dengue-2 NS5 methyltransferase inhibitors, primary screen, biochemical, confirmation dose response (AID 588689). The conditions noted are these: Dengue-2 NS5 methyltransferase capping enzyme assay, at 25 µM, stronger effect = higher value.

About 1,000 (0.29%) of roughly 340,000 compounds were called active. Cut-off read from the data, not from the text of the source: inconclusive = inhibition above about 29% without an active follow-up result; inactive = below that. Not all results are given here. Potency and affinity values are given separately.

As usually defined, the inhibition is the change of the read-out against control, counted positive when it falls.

Regarding `CC(C)(C)OC(=O)C[C@H]1C/C=C\C[C@@H](CC(=O)N(CCO)Cc2ccccc2)C(=O)N[C@@H](Cc2ccccc2)COC1=O`, the inhibition was 1.65% (inactive).
Still for that read-out and setting: as for `CCOC(=O)C1CCN(C(=O)C2CCN(S(=O)(=O)c3ccc4c(c3)CC(C)N4C(C)=O)CC2)CC1` (stereo unspecified), the figure is 2.72% (inactive).
Still for that read-out and setting: as for `O=C(C1CCN(Cc2ccc(Cl)cc2)CC1)N1CCN(C(c2ccccc2)c2ccccc2)CC1`, the figure is -2.91% (inactive).
The same measure, in the same setting: as for `O=C(O)c1ccc2c(c1)C(=O)N(c1cccc(C(=O)/C=C/c3ccccc3)c1)C2=O`, the figure is -7.15% (inactive); as for `O=C(O)c1ccc2c(c1)C(=O)N(c1ccc(Nc3ccccc3)cc1)C2=O`, 7.94% (inactive).
On to `O=C(c1ccccc1)c1ccccc1C(=O)c1ccccc1`, for which the inhibition was 1.31% (inactive).
Same read-out and setting: as for `O=C(c1ccccc1)c1ccccc1`, the figure is -1.45% (inactive).
On the same count and under the same terms, as for `Cc1ccc(CN2[C@@H]3c4ccccc4C[C@@H]3OCCS2(=O)=O)cc1`, the figure is -4.81% (inactive).
The same measure, in the same setting: next, `O=C(NCCc1ccccc1)c1cnc2ccccn2c1=O`: 1.36% (inactive); `COc1cc(CCNC2=CC(=O)c3ncccc3C2=O)ccc1O`: -6.94% (inactive); `O=C1c2ccccc2-c2cccnc21`: -0.66% (inactive).
For `COC(=O)CC1=NN(c2ccc(OC)cc2)C(=O)/C1=C\c1ccc(Cl)cc1`, the inhibition is -4.74% (inactive).
On the same count and under the same terms, next, `CCOC(=O)CC1=NN(c2ccccc2)C(=O)/C1=C\c1ccc(N(C)C)cc1`: 13.3% (inactive).
`COc1ccc(/C=C2/C(=O)N(c3cccc(F)c3)N=C2C)c(OC)c1`: the inhibition is 16.7% (inactive).
For `COc1ccc(C2=NN(c3ccccc3)C(=O)/C2=C\c2ccc(O)c(OC)c2)cc1`, the inhibition was 8.85% (inactive).
The same measure, in the same setting: next, `O=C(CN1C(=O)c2ccccc2C1=O)OCC(=O)c1ccc(F)cc1`: 5.07% (inactive); `COc1cc(C(=O)NCC(c2ccco2)N2CCOCC2)cc(OC)c1OC` (stereo unspecified): -3.67% (inactive); `CCOc1ccc(CCN2C(=S)N([C@@H](CC(C)C)CN3CCCC3CN3C(=S)NC[C@@H]3CC(C)C)C[C@@H]2Cc2ccccc2)cc1` (stereo partly specified): 0.65% (inactive).
Same read-out and setting: as for `O=C(c1ccc(NC(=S)Nc2ccc(Cl)c(Cl)c2)cc1)N1CCCC1`, the figure is -10.3% (inactive); as for `Cc1ccc(S(=O)(=O)CC(=O)c2cc3cccc(C)c3oc2=O)cc1`, 5.44% (inactive); as for `COc1cccc2cc(C(=O)CS(=O)(=O)c3ccc(C)cc3)c(=O)oc12`, 10.9% (inactive).
Still for that read-out and setting: as for `COCCCNC(=O)/C=C/c1c(Cl)cccc1Cl`, the figure is -0.74% (inactive).
Turning to `Cc1cc(N2C(=O)C(O)=C(C(=O)c3ccco3)C2c2cccc(O)c2)no1` (stereo unspecified), the inhibition is -4.44% (inactive).
Same read-out and setting: as for `COC(=O)c1ccc(C2C(C(=O)c3ccc(C)o3)=C(O)C(=O)N2c2cc(C)on2)cc1` (stereo unspecified), the figure is -3.53% (inactive).
Same read-out and setting: next, `CCOc1ccc(C2C(C(=O)c3ccc(C)o3)=C(O)C(=O)N2c2cc(C)on2)cc1OC` (stereo unspecified): 4.09% (inactive); `COc1cccc(C2C(C(=O)c3ccc(C)o3)=C(O)C(=O)N2c2cc(C)on2)c1` (stereo unspecified): -1.77% (inactive); `Cc1cc(N2C(=O)C(O)=C(C(=O)c3ccco3)C2c2cccc(Cl)c2)no1` (stereo unspecified): -4.65% (inactive).
On the same count and under the same terms, next, `Cc1cc(N2C(=O)C(O)=C(C(=O)c3ccc(C)o3)C2c2cccc(Cl)c2)no1` (stereo unspecified): 10.9% (inactive).
With `O=C(NCN1CCN(c2ccccn2)CC1)c1cnccn1`, the inhibition was -4.12% (inactive).
Regarding `O=C(Nc1cccc([N+](=O)[O-])c1)c1cc(S(=O)(=O)Nc2ccccn2)ccc1Cl`, the inhibition was 0.65% (inactive).
The same measure, in the same setting: as for `O=C(COC(=O)CSc1ccc([N+](=O)[O-])cc1)NCC1CCCO1` (stereo unspecified), the figure is 5.91% (inactive); as for `COc1ccc2c(c1)c1ccc3c(c1n2C)C(=O)C=CC3=O`, 5.87% (inactive).
On the same count and under the same terms, as for `Cc1ccc2c(c1)c1ccc3c(c1n2C)C(=O)C=CC3=O`, the figure is 47.6% (inactive); as for `Cc1cc(=O)n(C)c2ccccc12`, -7.77% (inactive); as for `Cc1ccc(C)c2c1c1ccccc1n2C`, 0.78% (inactive).
Still for that read-out and setting: as for `CCC(C)NC(=O)CCSCCC(=O)NC(C)CC` (stereo unspecified), the figure is -4.42% (inactive); as for `CCCC(C)C(=O)Nc1ccc(S(N)(=O)=O)cc1` (stereo unspecified), -3.64% (inactive).
As for `CCOC(=O)C1CCCN(S(=O)(=O)NC[C@H]2O[C@@H](n3cnc4c(N)ncnc43)[C@H](O)[C@@H]2O)C1` (stereo partly specified), the inhibition was -8.6% (inactive). Moreover, the inhibition (measured here: pilot screen replicate inhibition) was -4.29%.
Regarding `Fc1cnc(N2CCc3ccccc32)nc1N1CCc2ccccc21`, the inhibition is -0.68% (inactive).
Same read-out and setting: as for `O=C1C(=Cc2ccco2)C(=O)c2ccccc21`, the figure is -4.01% (inactive).
On the same count and under the same terms, next, `O=C(O)c1ccc2c(c1)C(=O)N(N1C(=O)c3ccccc3C1=O)C2=O`: 5.13% (inactive); `O=C(O)c1ccc2c(c1)C(=O)N(Cc1ccco1)C2=O`: 5.56% (inactive); `Cc1ccc(C=C2C(=O)c3ccccc3C2=O)o1`: 1.92% (inactive).
The same measure, in the same setting: next, `Cc1ccc(C(=O)O)cc1-c1ccc(C=C2C(=O)c3ccccc3C2=O)o1`: -0.73% (inactive); `Cc1cc(C(=O)O)ccc1-n1c(C)cc(C=C2C(=O)c3ccccc3C2=O)c1C`: -19.9% (inactive); `COc1cc(COC(=O)c2cnc(C)cn2)c(OC)cc1Br`: 7.48% (inactive).
Take `Cc1cc(Br)ccc1SCC(=O)OCC(=O)NCc1ccco1`: the inhibition is 13.5% (inactive).
Take `COC(=O)CCC(=O)COc1ccccc1C#N`: the inhibition is -1.61% (inactive).
On the same count and under the same terms, as for `O=S(=O)(O)c1cc(O)c(N=Nc2ccc(O)cc2O)c2ccccc12`, the figure is 22.4% (inactive); as for `Oc1ccc(N=Nc2ccc(Br)cc2)c(O)c1`, 7.83% (inactive); as for `CCOC(=O)CSc1nc2c(sc(=S)n2-c2ccc(OCC)cc2)c(=O)[nH]1`, 0% (inactive).
Same read-out and setting: as for `CCOc1ccc(-n2c(=S)sc3c(=O)n(-c4ccccc4)c(SCC(=O)O)nc32)cc1`, the figure is -5.28% (inactive); as for `CC(C)N1C(=O)C(=O)N(CC(=O)N2c3ccccc3NC(=O)CC2C)C1=O` (stereo unspecified), 4.36% (inactive); as for `COCC(C)NC(=O)c1cc(-c2ccccc2OC)on1` (stereo unspecified), -5.61% (inactive).
Consider `CCOC(=O)C1=CN2CCCC[C@@H]2CC1=O`, for which the inhibition was -4.81% (inactive).
Same read-out and setting: as for `CCOC(=O)C1=CN2CCC[C@H]2CC1=O`, the figure is -9.17% (inactive); as for `Cc1ccc(S(=O)(=O)NCCC(=O)N2CCC(Cc3ccccc3)CC2)cc1`, -2.89% (inactive).
Same read-out and setting: as for `CCN(CC(=O)Nc1ccccc1C(F)(F)F)C(=O)c1ccc2c(c1)NC(=O)C(C)S2` (stereo unspecified), the figure is -4.95% (inactive); as for `NC(=O)C1CCN(C(=O)c2ccc3c(=O)n(Cc4ccco4)c(SCc4ccc([N+](=O)[O-])cc4)nc3c2)CC1`, 12.3% (inactive).
Take `CC1(NC(=O)N2CCOCC2)CCS(=O)(=O)C1` (stereo unspecified): the inhibition was 0% (inactive).
Still for that read-out and setting: next, `CC1(C)CC(=O)C(C(C2=C(O)CC(C)(C)CC2=O)c2ccc(Cl)c([N+](=O)[O-])c2)C(=O)C1` (stereo unspecified): -1.46% (inactive); `CC1(C)CC(=O)C(C(C2=C(O)CC(C)(C)CC2=O)c2ccc([N+](=O)[O-])cc2)C(=O)C1` (stereo unspecified): 1.82% (inactive); `COc1cc(C(=O)NCC(=O)N2CCN(S(=O)(=O)c3ccccc3C(F)(F)F)CC2)cc(OC)c1OC`: -3.36% (inactive).
On the same count and under the same terms, next, `C=CSc1sc(Cl)c(N2CCOCC2)c1[N+](=O)[O-]`: 0% (inactive); `O=c1sc2ccccc2c(N2CCOCC2)c1[N+](=O)[O-]`: -3.49% (inactive).
As to `COCCN1C(=O)/C(=C2/C(=O)N(CC(=O)Nc3ccccc3Cl)c3ccccc32)SC1=S`, the inhibition is 6.48% (inactive).
On to `CN1C(=O)/C(=C2\SC(=S)N(CCCCCC(=O)O)C2=O)c2ccccc21`, for which the inhibition was -1.55% (inactive).
The same measure, in the same setting: next, `NN1C(=O)/C(=C2/Sc3ccccc3N2CCCS(=O)(=O)O)SC1=S`: -12.9% (inactive); `O=C(O)CCN1C(=O)/C(=C2\C(=O)N(Cc3ccccc3Cl)c3ccccc32)SC1=S`: 22.2% (inactive).
On the same count and under the same terms, next, `CC1CN(C2=NC(=O)/C(=C3/C(=O)N(Cc4ccc(F)cc4)c4ccccc43)S2)CC(C)O1` (stereo unspecified): -3.91% (inactive).
Same read-out and setting: next, `O=C(O)CCN1C(=O)C(=C2CCCCCC2)SC1=S`: 10.4% (inactive); `CC(C)NC(=O)COC(=O)c1ccccc1Oc1ccccc1`: -2.2% (inactive); `CCOC(=O)C1=C(C)N=c2s/c(=C3/C(=O)Nc4ccccc43)c(=O)n2C1c1ccc(C)cc1` (stereo unspecified): 22.8% (inactive).
With `CCOC(=O)C1=C(C)N=c2s/c(=C\c3ccc(OCC(=O)O)c(OC)c3)c(=O)n2C1c1ccc(OC)cc1` (stereo unspecified), the inhibition is -8.46% (inactive).
The same measure, in the same setting: as for `O=C1CCC/C(=N\NC(=O)COc2ccc(Cl)cc2)C1`, the figure is 3.18% (inactive); as for `O=C(NN=C1CCCC1)c1ccc(Cl)cc1`, -2.6% (inactive).
On the same count and under the same terms, as for `O=C(CSc1nccc(=O)[nH]1)Nc1ccc(S(=O)(=O)N2CCOCC2)cc1`, the figure is 0% (inactive).
Still for that read-out and setting: as for `Cc1ccc(CNC(=O)CCn2ccc3cc(S(=O)(=O)N4CCCC4)ccc32)cc1`, the figure is -4.92% (inactive); as for `Cc1onc(-c2ccccc2)c1C(=O)OCC(=O)Nc1ccccc1`, 8.65% (inactive).
On to `O=C1C=C(Nc2ccccc2)C(=O)c2ccccc21`, for which the inhibition was -2.9% (inactive).
The same measure, in the same setting: as for `CC(=O)Nc1ccc(NC2=CC(=O)c3ccccc3C2=O)cc1`, the figure is -5.82% (inactive).
As for `O=C(NC1=C(Nc2ccc(Cl)cc2)C(=O)c2ccccc2C1=O)c1ccccc1`, the inhibition was -1.83% (inactive).
The same measure, in the same setting: as for `O=C(Nc1ccccc1Cl)c1ccccc1`, the figure is 1.49% (inactive); as for `O=C(Nc1cccc(Cl)c1)C1C2C=CC3(O2)C1C(=O)N(CCCN1CCCCC1)C3C(=O)NC1CCCCC1` (stereo unspecified), -16% (inactive).
Take `Cc1ccc(OCCCc2c(C)n[nH]c2C)cc1`: the inhibition is -5.36% (inactive).
On the same count and under the same terms, as for `CCCC1CC(CSc2ncn[nH]2)OC1=O` (stereo unspecified), the figure is -12.3% (inactive); as for `Cc1ccc(S(=O)(=O)N(CC(=O)N2CCOCC2)c2ccc(Br)cc2)cc1`, -8.01% (inactive); as for `Cc1ccc2ccc(S(=O)(=O)NCc3ccccn3)cc2c1`, -1.67% (inactive).
Same read-out and setting: next, `COc1cccc(CNC(=O)c2ccc(CS(=O)Cc3ccc(C)cc3)o2)c1` (stereo unspecified): -4.44% (inactive); `O=C(Nc1ccc(S(=O)(=O)NCc2ccco2)cc1)c1cccc(F)c1`: -4.85% (inactive).

The values above are taken from PubChem BioAssay AID588689 (Southern Research Specialized Biocontainment Screening …, 2011).
